# Residue numbers refer to the chain shown, from its start.
# What was measured:
# Assay in all cases: PBM; 200 nM protein, PBS
# Conditions in all cases: dsDNA, one strand shown
# CRX [1] = molecular target: CRX (Homo sapiens, UniProt O43186 26-111)
# HOXC10 [2] = molecular target: HOXC10 (Homo sapiens, UniProt Q9NYD6 254-340)
# CRX [3] = molecular target: CRX (Homo sapiens, UniProt O43186 26-111, E42D)
# HOXC10 [4] = molecular target: HOXC10 (Homo sapiens, UniProt Q9NYD6 254-340, K271E)
# CRX [5] = molecular target: CRX (Homo sapiens, UniProt O43186 26-111, R41L)
# ALX4 [6] = molecular target: ALX4 (Homo sapiens, UniProt Q9H161 200-286)
# PRRX1 [7] = molecular target: PRRX1 (Homo sapiens, UniProt P54821 80-166, F113S)
# ALX4 [8] = molecular target: ALX4 (Homo sapiens, UniProt Q9H161 200-286, Q225E)
# PRRX1 [9] = molecular target: PRRX1 (Homo sapiens, UniProt P54821 80-166)
# PROP1 [10] = molecular target: PROP1 (Homo sapiens, UniProt O75360 56-141)
# PROP1 [11] = molecular target: PROP1 (Homo sapiens, UniProt O75360 56-141, R99H)
# PROP1 [12] = molecular target: PROP1 (Homo sapiens, UniProt O75360 56-141, F88S)
# PAX4 [13] = molecular target: T1, PAX4 (Homo sapiens, UniProt O43316 9-242, R200K)
# T1 sequence: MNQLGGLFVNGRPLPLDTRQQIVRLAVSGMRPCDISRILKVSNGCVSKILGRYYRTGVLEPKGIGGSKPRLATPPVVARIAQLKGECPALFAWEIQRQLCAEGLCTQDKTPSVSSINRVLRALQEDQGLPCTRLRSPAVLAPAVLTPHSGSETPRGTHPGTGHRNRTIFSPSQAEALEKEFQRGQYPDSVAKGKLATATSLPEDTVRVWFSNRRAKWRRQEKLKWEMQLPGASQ
# PAX4 [14] = molecular target: T2, PAX4 (Homo sapiens, UniProt O43316 9-242)
# T2 sequence: T1 sequence with K192R
# PAX4 [15] = molecular target: T3, PAX4 (Homo sapiens, UniProt O43316 9-242, R200Q)
# T3 sequence: T1 sequence with K192Q
# PITX2 = PITX2 (Homo sapiens, UniProt Q99697 72-157)
# PAX4 [16] = molecular target: T4, PAX4 (Homo sapiens, UniProt O43316 9-242, F177V)
# T4 sequence: T1 sequence with F169V, K192R
# MSX2 [17] = molecular target: MSX2 (Homo sapiens, UniProt P35548 130-214, R199I)
# MSX2 [18] = molecular target: MSX2 (Homo sapiens, UniProt P35548 130-214)
# VAX1 [19] = molecular target: VAX1 (Homo sapiens, UniProt Q5SQQ9 86-172)
# MSX2 [20] = molecular target: MSX2 (Homo sapiens, UniProt P35548 130-214, F161Y)
# VAX1 [21] = molecular target: VAX1 (Homo sapiens, UniProt Q5SQQ9 86-172, T142I)
# VAX1 [22] = molecular target: VAX1 (Homo sapiens, UniProt Q5SQQ9 86-172, K157R)
# Chain of VAX1 (Homo sapiens, UniProt Q5SQQ9 86-172, K157R) (Q5SQQ9 86-172 K157R): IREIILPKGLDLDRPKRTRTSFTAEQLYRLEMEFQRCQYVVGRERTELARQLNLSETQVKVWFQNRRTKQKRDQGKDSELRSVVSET
# Chain of CRX (Homo sapiens, UniProt O43186 26-111, R41L) (O43186 26-111 R41L): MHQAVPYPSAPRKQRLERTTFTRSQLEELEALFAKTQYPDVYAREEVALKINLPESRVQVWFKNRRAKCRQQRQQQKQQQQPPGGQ
# Chain of CRX (Homo sapiens, UniProt O43186 26-111, E42D) (O43186 26-111 E42D): as the sequence (O43186 26-111 R41L) above, with L16R, E17D counted along it
# Chain of CRX (Homo sapiens, UniProt O43186 26-111) (O43186 26-111): as the sequence (O43186 26-111 R41L) above, with L16R counted along it
# Chain of PROP1 (Homo sapiens, UniProt O75360 56-141, F88S) (O75360 56-141 F88S): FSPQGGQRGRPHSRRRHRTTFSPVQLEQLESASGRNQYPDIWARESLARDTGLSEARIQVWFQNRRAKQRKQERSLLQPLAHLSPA
# Chain of PROP1 (Homo sapiens, UniProt O75360 56-141) (O75360 56-141): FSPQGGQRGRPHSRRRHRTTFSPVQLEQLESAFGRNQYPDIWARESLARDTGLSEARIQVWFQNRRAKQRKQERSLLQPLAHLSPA
# Chain of PROP1 (Homo sapiens, UniProt O75360 56-141, R99H) (O75360 56-141 R99H): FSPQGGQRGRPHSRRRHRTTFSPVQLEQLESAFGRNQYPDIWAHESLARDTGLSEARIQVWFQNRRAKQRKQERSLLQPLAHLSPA
# Chain of ALX4 (Homo sapiens, UniProt Q9H161 200-286) (Q9H161 200-286): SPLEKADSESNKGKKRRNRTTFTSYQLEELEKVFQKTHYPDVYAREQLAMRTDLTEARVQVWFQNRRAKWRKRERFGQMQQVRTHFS
# Chain of ALX4 (Homo sapiens, UniProt Q9H161 200-286, Q225E) (Q9H161 200-286 Q225E): as the sequence (Q9H161 200-286) above, with Q26E counted along it
# Chain of VAX1 (Homo sapiens, UniProt Q5SQQ9 86-172) (Q5SQQ9 86-172): as the sequence (Q5SQQ9 86-172 K157R) above, with R72K counted along it
# Chain of PRRX1 (Homo sapiens, UniProt P54821 80-166, F113S) (P54821 80-166 F113S): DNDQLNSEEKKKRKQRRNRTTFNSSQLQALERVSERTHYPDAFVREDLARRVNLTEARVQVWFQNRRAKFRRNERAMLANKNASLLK
# Chain of MSX2 (Homo sapiens, UniProt P35548 130-214, F161Y) (P35548 130-214 F161Y): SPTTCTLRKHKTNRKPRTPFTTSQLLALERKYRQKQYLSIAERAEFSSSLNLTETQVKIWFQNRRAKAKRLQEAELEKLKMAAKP
# Chain of VAX1 (Homo sapiens, UniProt Q5SQQ9 86-172, T142I) (Q5SQQ9 86-172 T142I): as the sequence (Q5SQQ9 86-172 K157R) above, with T57I, R72K counted along it
# Chain of HOXC10 (Homo sapiens, UniProt Q9NYD6 254-340, K271E) (Q9NYD6 254-340 K271E): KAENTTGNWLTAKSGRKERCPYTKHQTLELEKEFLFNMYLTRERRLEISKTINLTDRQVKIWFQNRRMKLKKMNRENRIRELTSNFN
# Chain of MSX2 (Homo sapiens, UniProt P35548 130-214, R199I) (P35548 130-214 R199I): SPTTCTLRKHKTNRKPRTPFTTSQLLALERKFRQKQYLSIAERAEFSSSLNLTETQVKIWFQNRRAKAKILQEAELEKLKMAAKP
# Chain of HOXC10 (Homo sapiens, UniProt Q9NYD6 254-340) (Q9NYD6 254-340): as the sequence (Q9NYD6 254-340 K271E) above, with E18K counted along it
# Chain of PRRX1 (Homo sapiens, UniProt P54821 80-166) (P54821 80-166): as the sequence (P54821 80-166 F113S) above, with S34F counted along it
# Chain of MSX2 (Homo sapiens, UniProt P35548 130-214) (P35548 130-214): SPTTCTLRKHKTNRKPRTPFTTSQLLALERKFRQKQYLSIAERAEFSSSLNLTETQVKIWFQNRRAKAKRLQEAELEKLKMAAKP
sequence,measurement,setting,value
CATCATAA,binding signal,CRX [1],"10.1 upbm affinity estimate (log intensity, higher = more binding, comparable within an allelic series)"
same,binding signal,HOXC10 [2],"11.7 upbm affinity estimate (log intensity, higher = more binding, comparable within an allelic series)"
same,binding signal,CRX [3],"10 upbm affinity estimate (log intensity, higher = more binding, comparable within an allelic series)"
same,binding signal,HOXC10 [4],"11.3 upbm affinity estimate (log intensity, higher = more binding, comparable within an allelic series)"
same,binding signal,CRX [5],"9.57 upbm affinity estimate (log intensity, higher = more binding, comparable within an allelic series)"
AGCTCAGC,binding signal,CRX [1],"9.88 upbm affinity estimate (log intensity, higher = more binding, comparable within an allelic series)"
same,binding signal,CRX [3],"9.76 upbm affinity estimate (log intensity, higher = more binding, comparable within an allelic series)"
CCTCCCAC,binding signal,CRX [1],"8.12 upbm affinity estimate (log intensity, higher = more binding, comparable within an allelic series)"
same,binding signal,ALX4 [6],"7.99 upbm affinity estimate (log intensity, higher = more binding, comparable within an allelic series)"
same,binding signal,PRRX1 [7],"9.27 upbm affinity estimate (log intensity, higher = more binding, comparable within an allelic series)"
same,binding signal,ALX4 [8],"8.07 upbm affinity estimate (log intensity, higher = more binding, comparable within an allelic series)"
same,binding signal,CRX [3],"8.07 upbm affinity estimate (log intensity, higher = more binding, comparable within an allelic series)"
same,binding signal,CRX [5],"8.16 upbm affinity estimate (log intensity, higher = more binding, comparable within an allelic series)"
same,binding signal,PRRX1 [9],"9.17 upbm affinity estimate (log intensity, higher = more binding, comparable within an allelic series)"
GAGGGCCC,binding signal,CRX [1],"8.25 upbm affinity estimate (log intensity, higher = more binding, comparable within an allelic series)"
same,binding signal,ALX4 [6],"7.97 upbm affinity estimate (log intensity, higher = more binding, comparable within an allelic series)"
same,binding signal,ALX4 [8],"7.92 upbm affinity estimate (log intensity, higher = more binding, comparable within an allelic series)"
same,binding signal,CRX [3],"8.06 upbm affinity estimate (log intensity, higher = more binding, comparable within an allelic series)"
same,binding signal,PROP1 [10],"6.79 upbm affinity estimate (log intensity, higher = more binding, comparable within an allelic series)"
same,binding signal,PROP1 [11],"6.72 upbm affinity estimate (log intensity, higher = more binding, comparable within an allelic series)"
same,binding signal,PROP1 [12],"6.48 upbm affinity estimate (log intensity, higher = more binding, comparable within an allelic series)"
same,binding signal,CRX [5],"8.14 upbm affinity estimate (log intensity, higher = more binding, comparable within an allelic series)"
AAAGATTA,binding signal,CRX [1],"12.9 upbm affinity estimate (log intensity, higher = more binding, comparable within an allelic series)"
same,binding signal,PAX4 [13],"10.9 upbm affinity estimate (log intensity, higher = more binding, comparable within an allelic series)"
same,binding signal,PAX4 [14],"11.2 upbm affinity estimate (log intensity, higher = more binding, comparable within an allelic series)"
same,binding signal,CRX [3],"12.8 upbm affinity estimate (log intensity, higher = more binding, comparable within an allelic series)"
same,binding signal,PAX4 [15],"11.1 upbm affinity estimate (log intensity, higher = more binding, comparable within an allelic series)"
same,binding signal,PITX2,"12.3 upbm affinity estimate (log intensity, higher = more binding, comparable within an allelic series)"
same,binding signal,PAX4 [16],"10.3 upbm affinity estimate (log intensity, higher = more binding, comparable within an allelic series)"
same,binding signal,CRX [5],"12.6 upbm affinity estimate (log intensity, higher = more binding, comparable within an allelic series)"
CTTACGAC,binding signal,CRX [1],"10.1 upbm affinity estimate (log intensity, higher = more binding, comparable within an allelic series)"
same,binding signal,CRX [3],"10 upbm affinity estimate (log intensity, higher = more binding, comparable within an allelic series)"
ACTATCCG,binding signal,CRX [1],"9.31 upbm affinity estimate (log intensity, higher = more binding, comparable within an allelic series)"
same,binding signal,CRX [3],"9.26 upbm affinity estimate (log intensity, higher = more binding, comparable within an allelic series)"
CCTAATAG,binding signal,CRX [1],"9.68 upbm affinity estimate (log intensity, higher = more binding, comparable within an allelic series)"
same,binding signal,CRX [3],"9.47 upbm affinity estimate (log intensity, higher = more binding, comparable within an allelic series)"
ATCAGTTA,binding signal,CRX [1],"9.84 upbm affinity estimate (log intensity, higher = more binding, comparable within an allelic series)"
same,binding signal,CRX [3],"9.71 upbm affinity estimate (log intensity, higher = more binding, comparable within an allelic series)"
AGCTCAGG,binding signal,CRX [1],"9.99 upbm affinity estimate (log intensity, higher = more binding, comparable within an allelic series)"
same,binding signal,CRX [3],"9.91 upbm affinity estimate (log intensity, higher = more binding, comparable within an allelic series)"
ACTTTATC,binding signal,CRX [1],"10.6 upbm affinity estimate (log intensity, higher = more binding, comparable within an allelic series)"
same,binding signal,CRX [3],"10.4 upbm affinity estimate (log intensity, higher = more binding, comparable within an allelic series)"
TGTGTTAA,binding signal,CRX [1],"10.4 upbm affinity estimate (log intensity, higher = more binding, comparable within an allelic series)"
same,binding signal,CRX [3],"10.2 upbm affinity estimate (log intensity, higher = more binding, comparable within an allelic series)"
GTGCCACA,binding signal,CRX [1],"8.41 upbm affinity estimate (log intensity, higher = more binding, comparable within an allelic series)"
same,binding signal,CRX [3],"8.34 upbm affinity estimate (log intensity, higher = more binding, comparable within an allelic series)"
same,binding signal,MSX2 [17],"9.58 upbm affinity estimate (log intensity, higher = more binding, comparable within an allelic series)"
same,binding signal,MSX2 [18],"9.65 upbm affinity estimate (log intensity, higher = more binding, comparable within an allelic series)"
same,binding signal,PROP1 [10],"6.66 upbm affinity estimate (log intensity, higher = more binding, comparable within an allelic series)"
same,binding signal,PROP1 [11],"6.7 upbm affinity estimate (log intensity, higher = more binding, comparable within an allelic series)"
same,binding signal,VAX1 [19],"7.16 upbm affinity estimate (log intensity, higher = more binding, comparable within an allelic series)"
same,binding signal,PROP1 [12],"6.8 upbm affinity estimate (log intensity, higher = more binding, comparable within an allelic series)"
same,binding signal,MSX2 [20],"9.56 upbm affinity estimate (log intensity, higher = more binding, comparable within an allelic series)"
same,binding signal,VAX1 [21],"7.19 upbm affinity estimate (log intensity, higher = more binding, comparable within an allelic series)"
same,binding signal,CRX [5],"8.33 upbm affinity estimate (log intensity, higher = more binding, comparable within an allelic series)"
same,binding signal,VAX1 [22],"7.08 upbm affinity estimate (log intensity, higher = more binding, comparable within an allelic series)"
